Screening data as filed in PubChem.
This excerpt belongs to a sample that is enriched for hits.
INS promoter inh = TRM-6 insulin promoter activity inhibition | TRM-6 cells (human fetal islet line), insulin promoter-eGFP reporter, imaging; reporter expression induced with tamoxifen | inhibition, % at 2 µM | AID 1273 | 0.9% of 130,000 active;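 active = inhibition above the mean plus 3 SD, with well images judged a real hit on visual review, cut at about 60% in these data, passing the limit was not always enough; inconclusive = inhibition over the cutoff but images rejected on review; inactive = inhibition not above the cutoff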
HSV replic up = increases HSV replication in cells; HSV replication augmentation in cells, fold increase; maximum fold increase; 0.005% of 220,000 active; in the data active = maximum fold increase above about 1.5; inconclusive = no clear call, values can overlap the other calls; tested in PC3 cells
Insulin prom up = MIN6 insulin promoter up-regulation; MIN6 insulin promoter-GFP reporter, high-content imaging; hits give high values; 0.3% of 190,000 active; z-score at 5 µM;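 active = z-score above 3 at 5 µM with at least 500 cells counted in the well; inconclusive = wells under 500 cells, flagged as cytotoxic or low count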
ROMK primary = modulators of human ROMK potassium channel; 2% of 130,000 active; B-score at 10 µM; Tet-inducible ROMK, thallium flux fluorescence; actives lie on both sides;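 active = signal ratio slope over the read window, or its plate-corrected B-score, at least 3 SD from the plate mean, either direction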;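 also: B-score of the F/F0 ratio slope over 7 to 12 s after thallium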
Target sequence (P48048 whole entry, looked up): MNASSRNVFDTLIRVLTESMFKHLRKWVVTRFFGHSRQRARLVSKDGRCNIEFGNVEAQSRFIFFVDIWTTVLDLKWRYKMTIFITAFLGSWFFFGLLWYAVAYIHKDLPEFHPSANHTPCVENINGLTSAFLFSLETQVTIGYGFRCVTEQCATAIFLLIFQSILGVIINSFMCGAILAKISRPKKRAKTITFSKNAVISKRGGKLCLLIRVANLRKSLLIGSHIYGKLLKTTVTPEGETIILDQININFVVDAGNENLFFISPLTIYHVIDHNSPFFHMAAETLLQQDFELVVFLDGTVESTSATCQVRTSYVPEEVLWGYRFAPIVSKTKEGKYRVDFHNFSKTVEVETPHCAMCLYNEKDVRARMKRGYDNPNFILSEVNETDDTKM
Tb hexokinase = blocks Trypanosoma brucei hexokinase 1 activity. recombinant TbHK1, G6PDH-coupled NADH A340. inhibition, % at 10 µM. 0.11% of 220,000 active;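 active = inhibition of 50% or more in the single-dose primary screen; inactive = inhibition below 50%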
ROMK hit retest = confirmation of human ROMK potassium channel modulators; shares compounds with ROMK primary; AID 1917; ROMK thallium flux, fluorescence ratio; hits give low values; 54% of 3,000 active; normalized thallium flux (F/F0 slope) at 10 µM;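 active = Flux at 10 µM at least 3 SD below or above vehicle control mean in one or both replicates; inconclusive = no clear call, values can overlap the other calls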
Starred values were filed as active, the others as inactive; i = inactive; ? = inconclusive; · = no result given.

SMILES | INS promoter inh | HSV replic up | Insulin prom up | ROMK primary | Tb hexokinase | ROMK hit retest
CN(CCCNC(=O)Cn1cccc1C(=O)c1ccccc1)C1CCCCC1 | · | i | · | -0.097 | -10 | ·
Cn1c(CNc2nc(-c3ccccc3)cs2)nnc1SCC(=O)OC1CCCCC1 | · | i | · | -2.2 | 3 | ·
COc1ccc(C2OC(=O)CC2C(=O)NCc2ccc(C)cc2)cc1OC (stereo not given) | 7 | i | -0.21 | · | -1 | ·
COCCNC(=O)c1ccccc1NC(=O)c1ccccc1SC | -83 | i | 0.35 | 3.2* | 1 | 0.084
CC1Nc2nc(NC(=O)C(C)(C)C)[nH]c(=O)c2N(C)C1C (stereo not given) | 24 | i | 0.83 | · | 21 | ·
CCOc1ncccc1C(=O)N1CCN(c2cc(Cl)ccc2C)CC1 | · | i | -0.29 | 3.3* | -11 | 0.08
COc1ccc(NC(=O)CSC2=NCCN2)cc1 | · | i | 0.31 | -0.11 | -3 | ·
CN(C)c1ccnc2c[cH-]cc12.[Fe].c1ccc(-[c-]2[c-](-c3ccccc3)[c-](-c3ccccc3)[c-](-c3ccccc3)[c-]2-c2ccccc2)cc1 (stereo not given) | · | i | -6.1 | · | 9 | 0.066*
COc1cccc(C(=O)C2CCCN(Cc3cn(CC(N)=O)c4ccccc34)C2)c1 (stereo not given) | -6 | i | 0.07 | 0 | 1 | ·
Cc1cccc(NC(=O)C2c3ccccc3Oc3ccccc32)n1 | 7 | i | · | -2.4 | 4 | ·
COc1ccc(-c2nnnn2-c2ccc(F)cc2F)cc1 | 5 | i | · | -3.3* | -5 | ?
CCOc1ccc(OCC)c(S(=O)(=O)NC2CC(C)(C)NC(C)(C)C2)c1 | · | i | -0.05 | -0.003 | 1 | ·
CCC(=O)c1ccc(N2CCN(C(=O)COc3ccc(F)cc3)CC2)c(F)c1 | · | i | -0.75 | -1.8 | -12 | ·
Cc1ccccc1C(=O)NC(C(N)=O)P(=O)(OC(C)C)OC(C)C (stereo not given) | · | i | -0.39 | · | -14 | ·
O=C(COc1ncnc2scc(-c3ccc(Cl)cc3)c12)NCc1ccco1 | -16 | i | 0.23 | · | 0 | 0.061*
O=C(O)Cc1cc(I)c(Oc2ccc(O)c(I)c2)c(I)c1 | 10 | i | · | · | 23 | 0.12*
Cc1cccc(-n2c(C)nc3cc(C(=O)NCc4ccc5c(c4)OCO5)ccc32)c1 | 38 | i | 0.62 | 0.034 | 17 | ·
CCCCNc1cc(C)nc(NCc2ccccc2)n1 | · | i | ? | -4.1* | 10 | 0.051*
O=c1[nH]c(C(F)(F)F)nc2c1nnn2Cc1ccccc1F | -3 | i | -0.15 | 3.4* | -6 | 0.077
Cc1cc(C(=O)CN2C(=O)NC(C)(c3cccc(Br)c3)C2=O)c(C)n1Cc1ccco1 (stereo not given) | · | i | · | · | -8 | ?
C/C(=C\c1ccccc1)C(=O)Nc1nccs1 | · | i | · | 1.1* | -3 | ?
CSc1cccc(CN2CCC(CO)(Cc3cccc(C(F)(F)F)c3)CC2)c1 | · | i | 0.62 | -3.5* | -3 | 0.063*
CCOc1ccc2oc(-c3ccccc3)c(C(=O)N3CCN(C)CC3)c2c1 | · | i | -0.43 | · | -8 | ?
C=CCn1c(SCC(=O)Nc2cccnc2Cl)nnc1-c1ccccc1F | 15 | i | 0.51 | -1 | -1 | ·
CSc1nc2sc3c(c2c(=O)n1C1CCCCC1)CCN(C)C3 | -12 | i | 1.3 | -0.35 | 8 | ·
SMILES | INS promoter inh | HSV replic up | Insulin prom up | ROMK primary | Tb hexokinase | ROMK hit retest
CCN1C(=C(C#N)C#N)C=Cc2cc(C)ccc21 | -12 | i | -0.8 | -0.52 | -6 | ·
O=C(NC1CC2CCCC(C1)N2C(=S)NCCc1ccccc1)C1CC1 (stereo not given) | · | i | -0.85 | 0.8 | 0 | ·
COc1ccc(S(=O)(=O)Nc2nc3ccccc3nc2Nc2ccc3c(c2)OCO3)cc1 | -20 | i | 0.24 | -0.63 | -4 | ·
CC1=NN(c2ccccc2)C(=O)/C1=C\C=C1\N(C)c2ccccc2C1(C)C | · | i | 0.91 | · | 0 | 0.063*
Cc1cc(C)cc(NC(=S)NCCN2CCOCC2)c1 | 15 | i | · | · | -1 | ·
CN(C)c1ccc(/C=C/C(=O)c2c(O)c3ccccc3oc2=O)cc1 | · | ? | · | · | -23 | ·
Cc1cc(C(=O)N[C@H](c2ccccc2)[C@@]2(C)C[C@@H]2[C@@H](C)C(=O)Nc2ccc3ccccc3c2)n(C)n1 | -10 | i | -0.27 | -3 | -6 | ·
Cc1cccc(Oc2ccc(NC(=O)c3ccccc3C(=O)O)cc2)c1C | · | i | -0.52 | 1.6* | 10 | 0.076
Cc1ccc(-n2c(O)c(/C=N/NC(=O)C3COc4ccccc4O3)c3ccccc3c2=O)cc1 (stereo not given) | 35 | i | 3.1* | -2.7* | 25 | 0.052*
CC(=O)c1ccc(Oc2cnccn2)cc1 | · | i | 0.01 | 0.76 | -3 | ·
Cc1ccc2[nH]c(=O)c(CN(Cc3ccccc3)C(=S)NCCCN(C)C)cc2c1 | 33 | i | 0.33 | -3.2* | -6 | ?
CN(C)S(=O)(=O)c1cc(C(=O)OCCn2cnc3c2c(=O)n(C)c(=O)n3C)ccc1Cl | · | i | -1.1 | -0.18 | 0 | ·
O=C(NCC1CCCO1)C1CCCN(c2ncccn2)C1 (stereo not given) | -12 | i | 0.05 | · | -4 | 0.076
COc1cccc(CNC(=O)CSCc2cnn(-c3ccccc3)c2-n2cccc2)c1OC | -32 | i | -0.14 | -3.3* | -2 | 0.079
O=C1CCCCC/C1=N/Nc1ccc(OCc2ccccc2)cc1 | · | i | -0.7 | · | -7 | ·
Cn1ncc(N=Cc2ccccc2)c1C(N)=O | · | i | · | 0.69 | 10 | ·
Cc1ccc(N2CC(=O)Nc3c(oc4nc(-c5ccccc5)cc(C)c34)C2=O)cc1 | · | i | -0.26 | 0.16 | 2 | ·
CCOC(=O)C1=C(O)C(=O)N(c2ccc(S(N)(=O)=O)cc2)C1c1ccccc1 (stereo not given) | 19 | i | 0.16 | · | -18 | 0.071
Cc1cc(NC(=O)CSCC(=O)N(c2cccc(Cl)c2)C(C(=O)NC2CCCCC2)c2ccc(O)c(O)c2)no1 (stereo not given) | -29 | i | 1.7 | -4.8* | 33 | 0.056*
CC(=O)c1ccc(O)c(CO)c1 | · | i | · | 0.58 | -6 | 0.086
Nc1cc(Cl)nnc1Cl | · | i | -0.27 | -0.49 | 1 | ·
CCOc1cc(/C=N/n2cnnc2)cc(Br)c1O | -11 | i | -0.08 | · | -22 | 0.077
Cc1nc2ccc(NC(=O)c3cccc(S(=O)(=O)N4CC(C)OC(C)C4)c3)cc2s1 (stereo not given) | 11 | i | 0.22 | -0.1 | -16 | ·
CCOC(=O)N1CCC(n2c(SCC(=O)Nc3ccccc3OC)nc3ccccc3c2=O)CC1 | 48 | i | -0.85 | -4.2* | -4 | 0.065*
CCN1CCS/C1=C/C=C/C1=[N+](CC)CCS1 | -233 | i | ? | -1.4 | 3 | ·
N#C/C(=C\c1ccncc1)c1nc2ccccc2c(=O)[nH]1 | · | i | 1.4 | -4.9* | -10 | 0.051*
O=C(C1CCCO1)N1N=C(c2ccc(Br)cc2)CC1c1ccco1 (stereo not given) | 11 | i | -0.95 | -3.4* | 23 | 0.058*
COc1ccc(CNC(NC(=O)c2ccccc2)(C(F)(F)F)C(F)(F)F)cc1 | · | i | -0.2 | -0.17 | 0 | ·
Cc1nc2nc(C)c(CCC(=O)O)c(C)n2n1 | -29 | i | 0.01 | 0.56 | -2 | ·
